The values that follow come from PubChem BioAssay (Tox21).

Structures are written as SMILES. Calls of active or inactive are those of the source. Entries that show only a call come without a potency. Calls come from the whole dose curve.

The experiment can be described thus: G protein-coupled receptor (GPCR) small molecule agonists, calcium flux assay: HEK293 wild type cell line counter screen (AID 1920065). The conditions noted are these: HEK293 WT calcium flux, fluorescence, agonist mode; series mostly up to 57.6 µM. The text has this: U.S. Tox21 Program National Center for Advancing Translational Sciences [NCATS] Division of Preclinical Innovation [DPI] U.S. Environmental Protection Agency [EPA] National Institutes of Environmental Health Sciences [NIEHS] National Toxicology Program [NTP] U.S. Food and Drug Administration [FDA] Assay overview: The increased intracellular calcium release that occurred upon G protein-coupled receptor (GPCR) activation led to the frequent use of calcium flux assays to detect GPCR activation. For the purpose of studying and screening compounds that may activate GPCR, receptor-overexpressing models were typically generated using Hek293 wild-type (WT) cells. In order to eliminate the compounds that may have induced calcium release for non-specific activation, a counter-assay utilizing calcium flux on Hek293 WT cells was performed. The data were formulated in order to serve as a control for any calcium flux detection utilizing Hek293 cells with either GPCR overexpression or gene modification. The procurement of Hek293 WT cells from ATCC. Fluorescence intensity can be utilized to determine the activation of the compound in a calcium flux assay. As a counter control, this cell line was utilized to screen the Tox21 10K compound library.
Assay Protocol Summary: Hek293 cells were dispensed at 1500cells/4uL/well in 1536-well black wall/clear bottom plates using a multidrop dispenser. After the assay plates were incubated at a 37 C/5% CO2 incubator for 18 hours, 4 uL of Calcium Dye Solution was added to each well. The plates were incubated at 37 C for 1 hour. For agonist mode, 23 nL of compounds dissolved in DMSO, positive control (ATP) or DMSO only was transferred to the assay plate by a pin tool station. The fluorescence intensity in the plates was measured using FDSS 7000EX kinetic plate reader with a filter set of Ex/Em=480/540 for 3 min at 1 sec intervals. Each test compound was measured at 15 concentrations and in triplicates.
(In general: Calcium assays in cells follow changes in intracellular calcium, usually with a dye or a luminescent sensor.)
Turning to `CCCCCCCCCCCCCCCCCCOCC(O)CO` (stereo not given), the Potency entry is “inactive”.

On to `CC[C@H](C)[C@H](N)C(=O)O`, for which the Potency result was “inactive”.

Turning to `OCCN1CCN(CCCN2c3ccccc3C=Cc3ccccc32)CC1`, the Potency entry was “inactive”.

Regarding `Nc1ccccc1N`, the Potency entry was “inactive”.

Take `Cc1ccc(C(C)NC(=O)[C@@H](NC(=O)OC(C)C)C(C)C)cc1` (stereo not given in full): the Potency result is “inactive”.

For the compound `O=C(O)C(=O)Nc1cccc(-c2nn[nH]n2)c1`, the Potency entry is “inactive”.

On to `C=CCOCC(O)CO` (stereo not given), for which the Potency result was “inactive”.

`O=C(O)CNC(=O)c1ccccc1I`: the Potency result is “inactive”.

For the compound `CC(=O)c1ccc(O)c(C(N)=O)c1`, the Potency entry is “inactive”.

For `CCOC(=O)OC(=O)OCC`, the Potency entry was “inactive”.

In the case of `O=S(=O)(O)c1ccccc1`, the Potency result was “inactive”.

`CCCCc1ncc(/C=C(\Cc2cccs2)C(=O)O)n1Cc1ccc(C(=O)O)cc1`: the Potency entry was “inactive”.

Consider `C=CC(C)(CCC=C(C)C)OC(=O)CC` (stereo not given), for which the Potency result is “inactive”.

In the case of `O=C1OCCO1`, the Potency result is “inactive”.

`CCC(C(=O)OCCOCCN(CC)CC)c1ccccc1` (stereo not given): the Potency entry was “inactive”.

Consider `O=C(O)/C=C/C(=O)O`, for which the Potency entry is “inactive”.

Take `CCCCC(CC)CCC(CC(C)C)OS(=O)(=O)O` (stereo not given): the Potency result was “inactive”.

Turning to `Cc1ccc(C=O)cc1`, the Potency result was “inactive”.

Turning to `COC(=O)c1cc(S(N)(=O)=O)ccc1OC`, the Potency entry was “inactive”.

For the compound `Oc1ccc(/C=C/c2cc(O)cc(O)c2)cc1`, the Potency result was “inactive”.

`Cc1cccc(Cl)c1`: the Potency result is “inactive”.

Regarding `COc1ccccc1/C=C/C=O`, the Potency result is “inactive”.

On to `CC(=O)Nc1ccc(N=Nc2cc(C)ccc2O)cc1`, for which the Potency result is “inactive”.

On to `Cc1onc(-c2ccccc2)c1C(=O)Cl`, for which the Potency result is “inactive”.

`CC(C)(C)S`: the Potency entry is “inactive”.

Regarding `C[C@]12CCC(=O)C=C1CC[C@@H]1[C@@H]2[C@@H](O)C[C@@]2(C)[C@H]1CC[C@]2(O)C(=O)CO`, the Potency result was “inactive”.

In the case of `Cc1occc1S`, the Potency result was “inactive”.

As for `CNC(=O)NC`, the Potency result is “inactive”.

Take `CC(C)N=C(N)/N=C(\N)Nc1ccc(Cl)cc1`: the Potency entry is “inactive”.

In the case of `C[C@@H]1O[C@@H](OC[C@H]2O[C@@H](Oc3c(-c4ccc(O)c(O)c4)oc4cc(O)cc(O)c4c3=O)[C@H](O)[C@@H](O)[C@@H]2O)[C@H](O)[C@H](O)[C@H]1O`, the Potency result is “inactive”.

Turning to `CCN(CC)CCNC(=O)c1ccc(NC(C)=O)cc1`, the Potency entry was “inactive”.

Regarding `CCC(=O)O[C@@H]1C[C@H]2CC[C@]1(C)C2(C)C`, the Potency entry is “inactive”.

Consider `CC(C)NC(=O)c1ccccc1N`, for which the Potency result is “inactive”.

`CC(=O)OC/C=C/c1ccccc1`: the Potency entry is “inactive”.

Consider `CC/C(=C(/CC)c1ccc(O)cc1)c1ccc(O)cc1`, for which the Potency entry was “inactive”.

With `NS(=O)(=O)c1ccc(N2CCCCS2(=O)=O)cc1`, the Potency result was “inactive”.

As to `COc1ccc(NC(C)=O)cc1`, the Potency result is “inactive”.

Regarding `COCCCOc1cc(C[C@@H](C[C@H](N)[C@@H](O)C[C@H](C(=O)NCC(C)(C)C(N)=O)C(C)C)C(C)C)ccc1OC`, the Potency result is “inactive”.

Take `CC(=O)SC[C@@H](C)C(=O)N1CCC[C@H]1C(=O)N[C@@H](Cc1ccccc1)C(=O)O`: the Potency result was “inactive”.

For the compound `CCCCNc1ccccc1`, the Potency result was “inactive”.
